Most compounds without a hit are left out; they make up all but 2.3% or so of the library.
ABHD5 PLIN5 PPI: inhibitors of human ABHD5-perilipin-5 interaction; Split G. princeps luciferase complementation, luminescence, 4 h; inhibition, % at 4 µM; 360,000 compounds, 0.78% hits;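 active means inhibition above the mean inhibition across every tested compound plus 3 SD, cut at about 22% in these data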
Target sequence (Q00G26 whole entry, looked up): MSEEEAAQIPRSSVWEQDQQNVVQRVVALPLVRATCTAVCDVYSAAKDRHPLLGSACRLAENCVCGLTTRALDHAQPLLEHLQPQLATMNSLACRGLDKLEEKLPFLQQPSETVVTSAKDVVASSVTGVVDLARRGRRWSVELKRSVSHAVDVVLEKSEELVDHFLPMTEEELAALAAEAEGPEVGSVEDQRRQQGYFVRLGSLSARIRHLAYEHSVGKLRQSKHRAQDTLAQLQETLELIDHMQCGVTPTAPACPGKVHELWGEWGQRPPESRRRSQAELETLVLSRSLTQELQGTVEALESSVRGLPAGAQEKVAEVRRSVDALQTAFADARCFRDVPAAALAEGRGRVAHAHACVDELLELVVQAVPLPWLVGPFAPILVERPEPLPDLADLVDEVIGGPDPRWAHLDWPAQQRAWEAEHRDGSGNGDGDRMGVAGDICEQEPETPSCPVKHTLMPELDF
Target sequence (Q8WTS1 whole entry, looked up): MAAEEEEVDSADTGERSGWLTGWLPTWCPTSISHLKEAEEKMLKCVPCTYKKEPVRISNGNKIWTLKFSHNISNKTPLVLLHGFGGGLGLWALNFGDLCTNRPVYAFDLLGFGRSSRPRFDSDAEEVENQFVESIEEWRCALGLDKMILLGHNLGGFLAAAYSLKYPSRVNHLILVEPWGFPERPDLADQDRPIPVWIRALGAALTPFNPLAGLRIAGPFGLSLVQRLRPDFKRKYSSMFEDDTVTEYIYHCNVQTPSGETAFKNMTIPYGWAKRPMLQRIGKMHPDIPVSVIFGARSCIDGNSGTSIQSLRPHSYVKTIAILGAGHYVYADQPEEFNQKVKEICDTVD
Granule exo inh: blocks lytic granule exocytosis; TALL-104 LAMP-1 surface exposure, flow cytometry; cells stimulated with thapsigargin and PMA; inhibition, % at 10 µM; 360,000 compounds, 0.66% hits; AID 651702;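 active means inhibition above about 55%, limit read from the data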
Beta2AR agonist: activates human beta-2 adrenergic receptor causing internalization; P07550; Am2.2-beta2AR cells, FAP receptor internalization, flow cytometry; response, % (test concentration not listed); 340,000 compounds, 0.43% hits; AID 504454;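 active means response above a set limit, near 3 SD of response in nonfluorescent compounds, cut at about 42% in these data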
NTR1 ag: agonists of human neurotensin receptor NTR1. AID 493036. NTR1-U2OS beta-arrestin-GFP spot imaging, agonist mode. activation, % at 20 µM. 330,000 compounds, 0.17% hits. P30989;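 active means activation at or above 40% of the spot to cytoplasm intensity ratio, with at least 20 cells analyzed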
m5-HT2A agonist: activates the mouse 5-HT2A serotonin receptor; P35363; CHO-K1 mHTR2A beta-arrestin complementation, luminescence; percent of 30 µM serotonin response; activation, % at 7.6 µM; 360,000 compounds, 0.66% hits;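 active means activation above a run cutoff, the mean activation of all tested compounds plus 3 SD, cut at about 14% in these data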
ABHD5 PLIN5 conf: ABHD5-PLIN5 interaction inhibition, confirmed; shares compounds with ABHD5 PLIN5 PPI; biochemical ABHD5-PLIN5 interaction, luminescence; inhibition, % at 4 µM; 2,200 compounds, 67% hits; AID 651612; in the data active means inhibition above about 23%
HNF4 split-luc: HNF4 split-luciferase signal hit, counter-screen; shares compounds with ABHD5 PLIN5 PPI; HNF4 dimerization, luminescence, biochemical; inhibition, % at 4 µM; 2,200 compounds, 77% hits;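 active means mean inhibition across replicate wells exceeding the computed hit threshold, cut at about 13% in these data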;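 further: light from luciferase halves that rejoin when HNF4 fusion proteins dimerize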
Numbers stand for hits; i = inactive; nt = no result shown.

SMILES	ABHD5 PLIN5 PPI	Granule exo inh	Beta2AR agonist	NTR1 ag	m5-HT2A agonist	ABHD5 PLIN5 conf	HNF4 split-luc
CCCCN(C)c1nc(-c2ccco2)c2c(c1C#N)CC(C)(C)OC2	28	i	i	i	i	54	79
C=C1C(=O)O[C@H]2C[C@H]1[C@@H](OC(C)=O)C/C(C)=C/CC/C(C)=C\CC[C@]2(C)O	71	i	i	nt	i	88	64
COc1cccc2c1C(=O)C=C(C)C2=O	37	64	i	i	i	57	64
COc1cccc(NC(=O)C2COc3ccccc3O2)c1 (stereo not drawn)	i	i	i	i	i	nt	nt
Cc1ccc(NC(=O)c2ccc(OCC3CCCO3)cc2)cc1Cl (stereo not drawn)	i	i	nt	nt	i	nt	nt
N#Cc1ncc(Cc2ccccc2)nc1C#N	30	i	i	i	i	46	21
Cn1c(=O)c2c(nc(Oc3ccccc3Cl)n2C)n(C)c1=O	i	i	i	nt	i	nt	nt
Cc1cc(OCC(=O)N2CCN(c3ccccn3)CC2)c(C)cc1Br	i	i	i	i	i	nt	nt
O=c1[nH]c(CN2CCN(C/C=C/c3ccccc3)CC2)nc2ccccc12	i	i	i	i	i	nt	nt
Cc1cc(-c2nn(-c3ccccc3F)cc2CN2CCC(O)CC2)c(C)s1	i	i	i	i	i	nt	nt
Cc1cc(C)c2c(=O)n(CC(=O)Nc3ccc(Cl)cc3)sc2n1	76	i	i	i	i	41	108
COc1ccc(N2C[C@H](CSC)[C@@H](CC(=O)Nc3ccccc3)C2=O)cc1	i	i	nt	nt	i	nt	nt
N=c1c(S(=O)(=O)c2ccccc2)cc2c(=O)n3ccccc3nc2n1Cc1ccco1	25	i	i	i	i	i	25
O=C(/C=C/c1cccc(F)c1)NCc1ccc2c(c1)OCO2	i	i	i	i	i	nt	nt
Cc1ccc(CC2S/C(=C(/C#N)C(=O)NCc3ccco3)N(c3ccccc3)C2=O)cc1 (stereo not drawn)	23	i	i	i	i	i	13
O=C(Nc1ccc2c(c1)OCCO2)C(c1ccccc1F)n1c(=O)c(-c2ccco2)nc2ccccc21 (stereo not drawn)	26	i	nt	nt	i	32	i
COc1ccc(NC(=O)C(c2ccc(OC)cc2)n2c(=O)c(-c3ccco3)nc3ccccc32)cc1 (stereo not drawn)	42	i	nt	nt	i	39	i
COC(=O)C1=C(C)NC(C)=C(C(=O)OCC(C)C)C1c1ccccc1[N+](=O)[O-] (stereo not drawn)	36	68	i	i	i	36	95
O=c1c2ccccc2sn1-c1nccs1	81	85	i	nt	i	86	118
COc1cccc(CN2CCC(N(CCc3ccccc3)Cc3ccccc3)CC2)c1OC	i	i	i	i	i	nt	nt
Nc1nc(N2CCN(C/C=C/c3ccccc3)CC2)nc2ccccc12	28	i	i	i	i	31	i
CCn1c(COc2ccc(OC)cc2)nnc1SCc1nc2ccccc2c(=O)[nH]1	nt	nt	nt	i	nt	nt	nt
CCOc1ccc(C(=O)NC2C(=O)N3C(C(=O)O)=C(COC(C)=O)CSC23)cc1OCC (stereo not drawn)	32	i	i	i	i	i	29
CC(=O)OCC1=C(C(=O)O)N2C(=O)C(NC(=O)CCn3nc(C(F)(F)F)c(Br)c3C3CC3)C2SC1 (stereo not drawn)	47	i	i	i	i	42	i
Cn1c(NCCN(CCO)CCCc2ccc([N+](=O)[O-])cc2)cc(=O)n(C)c1=O	30	i	i	i	i	i	i
SMILES	ABHD5 PLIN5 PPI	Granule exo inh	Beta2AR agonist	NTR1 ag	m5-HT2A agonist	ABHD5 PLIN5 conf	HNF4 split-luc
N#C/C(=C\c1ccc(N2CCOCC2)o1)C(=O)NCCc1ccccc1	25	i	i	i	i	i	32
CCN(C(=O)COc1cccc2cccnc12)C1CCS(=O)(=O)C1 (stereo not drawn)	i	i	i	i	i	nt	nt
CC[C@@H](C)[C@@H]1CN([C@@H](CN2CCC[C@H]2CN2C(N)=NC[C@H]2C(C)C)C(C)C)C(=N)N1CCCC1CCCC1	i	i	i	i	i	nt	nt
COc1ccc([C@H]2[C@H](C(=O)OC(C)(C)C)N3N=Cc4ccccc4C3C23C(=O)c2ccccc2C3=O)c(OC)c1 (stereo partly drawn)	i	i	i	i	i	nt	nt
Cc1ccc(-n2c(C)nn(CCOc3ccccc3)c2=O)cc1	i	i	i	i	i	nt	nt
CCOC(=O)c1cc2c(=O)n3ccccc3nc2n(Cc2ccco2)c1=NC(=O)c1ccccc1OC	44	i	i	i	i	i	73
CC1CCN(CCCNC(=O)c2cc3c(s2)-c2ccccc2OC3)CC1	i	i	i	i	i	nt	nt
CCOCCCn1c(=NC(=O)c2ccco2)c(C(=O)OCC)cc2c(=O)n3cccc(C)c3nc21	27	i	i	i	i	i	30
CCOC(=O)Cc1csc(NC(=O)CSc2nc(=O)[nH]c3c2CCC3)n1	i	i	i	i	i	nt	nt
CC(c1nc2ccccc2[nH]1)n1c(=O)c(-c2ccco2)nc2ccccc21 (stereo not drawn)	52	i	nt	nt	i	41	i
C=CCn1c(SCC(=O)NC2CCCC2)nc2scc(-c3ccco3)c2c1=O	43	i	i	i	i	36	86
COc1ccc(C/C(C)=N/NC(=S)Nc2ccccc2)cc1	i	i	i	i	i	nt	nt
CCn1c(SCC#N)nc2cc(S(=O)(=O)N3CCOCC3)ccc21	i	i	i	i	i	nt	nt
CCCCCc1cc(=O)oc2c(C(CCN(CC)CC)c3cc(OC)c(OC)c(OC)c3)c(OC)cc(OC)c12 (stereo not drawn)	27	i	44	i	i	i	i
O=C(C1CCOCC1)N1CCCC(N2CCN(c3cccc(C(F)(F)F)c3)CC2)C1 (stereo not drawn)	i	i	i	i	i	nt	nt
O=C(CSc1nc2ncc(Br)cc2[nH]1)c1ccc([N+](=O)[O-])cc1	i	i	i	i	i	nt	nt
COc1ccc(CN(C)C(=O)c2ccc(OCC(=O)Nc3cccc(C(F)(F)F)c3)c(OC)c2)cc1	i	i	nt	nt	i	nt	nt
CCn1nc(C(=O)Nc2nc3ccccc3[nH]2)c2ccccc2c1=O	i	i	i	i	i	nt	nt
COc1cccc2sc3cc(NCCCN4CCOCC4)ccc3c(=O)c12	i	i	i	i	i	nt	nt
CN(CC(=O)Nc1ncn[nH]1)S(=O)(=O)c1ccc(Br)cc1	i	i	i	i	i	nt	nt
CCC(C)(C)n1nnnc1C(c1ccc2ncccc2c1)N1CCN2CCCC2C1 (stereo not drawn)	i	i	i	i	i	nt	nt
Cc1[nH]c2c(C)cccc2c(=O)c1CN1CCCCCC1	i	i	i	i	i	nt	nt
COc1cc(/C=C/C(=O)c2ccc(F)cc2)cc(OC)c1OC	38	i	i	i	i	68	53
Cn1c(=O)c(Nc2ccc(O)cc2)c2c3c(cccc31)C(=O)c1ccccc1-2	25	i	i	i	i	22	20
CC1(C)CC(N=c2cc(-c3ccccc3)oc3ccc(Cl)cc23)CC(C)(C)N1	29	i	i	nt	i	i	i
COc1cc(OC)cc(C(=O)c2c(C)c(C#N)c3ccccn23)c1	i	i	i	i	i	nt	nt

Screens: PubChem BioAssay, several laboratories
